Holding throughout (experiment): NCI-60 one-dose screen, 48 h (100 = growth as untreated, 0 = no growth, -100 = all killed)
What all share (conditions): 10 µM unless noted

The subject of assay [1] is NCI-H23 lung.
The subject of assay [2] is NCI-H226 lung.
In assay [3] the test system is NCI-H322M lung.
Assay [4] deals with HOP-62 NSCLC.
Assay [5] relates to NCI-H460 lung.
Assay [6] has as its system HOP-92 NSCLC.
Assay [7] relates to NCI-H522 lung.
For assay [8], the system named is A549/ATCC NSCLC.
The subject of assay [9] is 786-0 renal.

This is part of a sample that, as a whole, favours compounds with a hit. Of some 83,000 tested, about 20% had one in any assay.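 Step 1: grow cells in 96-well plates. Step 2: add test compound at a single concentration. Step 3: incubate 48 h. Step 4: record percent growth.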 Values without a mark were called inactive. Calls of active or inactive are those of the source. Rule for the calls: active = growth percent below 10; inactive = the rest.

Regarding `CCn1nc(C#Cc2c(C)ccc3c(Nc4ccc(Cl)cc4)nccc23)c2c(N)ncnc21`, the growth in assay [1] was 18.4%; in assay [2], 14.8%; in assay [3] it was 29.2%; in assay [4] it was -0.0802% (active); in assay [5] it was 10.6%; in [6], 13.6%. Moreover, the growth in [7] is -15.4% (active); in [8] it was 16.8%; in assay [9], 14.1%.
With `Nc1ccc(-c2cc3c(Nc4ccc(OCc5cccc(F)c5)c(Cl)c4)ncnc3s2)cc1`, the growth is 68.6% in assay [1]; 53.5% in assay [2]; 26.6% in [3]; 62.3% in assay [4]; 36.5% in assay [5]; 45.8% in assay [6]. Further, the growth in [7] was 13.1%; in [8] it was 21.2%; in assay [9], 37.2%.
As to `N#C/C(=C\c1ccc(Br)cc1)n1nnc2cc(Cl)c(Cl)cc21`, the growth is 32.3% in assay [1]; 36.3% in assay [2]; 56.7% in assay [3]; 53.1% in assay [4]; 56.7% in assay [5]; 33.2% in assay [6]. The growth was 6.95% (active) in assay [7], 67.4% in [8] and 43.8% in assay [9].
For `COC(=O)c1ccc2oc(NC(=O)c3ccc(N4CCOCC4)c([N+](=O)[O-])c3)nc2c1`, the growth is 93% in [1]; 90.5% in [2]; 92.6% in assay [3]; 82.3% in [4]; 105% in assay [5]; 84.9% in assay [6]. Moreover, the growth in assay [7] is 91%; in assay [8], 98.7%; in assay [9], 108%.
As to `CC(=O)C(C(C)=O)c1nc2sc3cc(Cl)ccc3n2c(=N)c1C#N`, the growth is 81.4% in assay [1]; 75.1% in assay [2]; 87.3% in assay [3]; 81.9% in assay [4]; 95.2% in assay [5]; 56% in assay [6]. The growth in assay [7] is 83%; in [8] it was 98.7%; in assay [9], 98.3%.
With `C=CC(=O)Nc1cccc(C)c1Nc1cc(-c2cccnc2Cc2c(C)c(OC)cc(OC)c2C)ncn1`, the growth was 54.4% in [1]; 46.1% in assay [2]; 50.7% in [3]; -38% (active) in [4]; 4.5% (active) in assay [5]; 22.8% in assay [6]. Besides, the values for the growth in [7], in [8] and in [9] were -17.4% (active), 8.38% (active) and 16%, respectively.
In the case of `CCn1c(Sc2nnc(NC(=O)CCN3CCCC3)s2)nc2c1c(=O)n(C)c(=O)n2C`, the growth in assay [1] was 106%; in assay [2], 103%; in [3], 105%; in [4] it was 103%; in [5], 112%; in assay [6], 107%. Besides, the growth in [7] was 86.8%; in assay [8] it was 99.3%; in assay [9] it was 106%.
On to `N#C/C(=C\c1ccc2c(c1)OCO2)n1nnc2ccccc21`, for which the growth is 10.9% in [1]; 8.93% (active) in assay [2]; 9.39% (active) in [3]; 28.7% in assay [4]; 0.341% (active) in assay [5]; -2.71% (active) in [6]. Besides, the growth in [7] is 14%; in assay [8] it was 17.1%; in assay [9] it was 6.58% (active).
On to `O=C(NCCN1CCC(O)CC1)c1cc2c(o1)C(=O)c1ccccc1C2=O`, for which the growth in [1] is -50.9% (active); in assay [2] it was -77.5% (active); in assay [3] it was -98.6% (active); in assay [4], -66.6% (active); in assay [5], -75.9% (active); in [6], -67.4% (active). The growth is -56.3% (active) in assay [7], -57.7% (active) in assay [8] and -78.3% (active) in [9].
`Clc1ccc2c(NCCCN3CCN(c4nc(N5CCOCC5)nc5ccccc45)CC3)ccnc2c1`: the growth in assay [1] was 73.8%; in [2], 75.7%; in assay [3] it was 30%; in assay [4], 42.6%; in assay [5], 4.92% (active); in [6], 12.2%. The growth in assay [7] is 13%; in assay [8], 24%; in [9], -36% (active).
With `Cc1nc2ccc(C(=O)NCc3cc(C(=O)O)c(C)o3)cc2nc1C`, the growth in assay [1] is 101%; in [2] it was 100%; in assay [3], 96.9%; in assay [4], 77%; in assay [5] it was 100%; in [6] it was 90.8%. Moreover, the values for the growth in [7], in assay [8] and in [9] were 92.2%, 91.4% and 94.4%, respectively.
In the case of `CSc1ccc(Cl)c(C(=O)Nc2sccc2C(N)=O)c1`, the growth in assay [1] was 97.9%; in assay [2] it was 79.9%; in assay [3], 124%; in assay [4], 107%; in assay [5], 101%; in assay [6], 75.6%. Also, the growth is 92.2% in [7], 85.6% in assay [8] and 94.2% in [9].
As for `Cc1c(Cl)cccc1NS(=O)(=O)c1ccccc1`, the growth was 113% in [1]; 93.1% in assay [2]; 110% in assay [3]; 112% in assay [4]; 112% in assay [5]; 89.2% in assay [6]. Moreover, the values for the growth in assay [7], in assay [8] and in [9] were 98.4%, 104% and 106%, respectively.
Consider `Cc1cc(-c2noc(C(F)(F)F)n2)ccc1N1CCN(c2cc(C(=O)N(C)C)no2)CC1`, for which the growth in [1] was 55.6%; in [2], 55.8%; in assay [3], 101%; in assay [4] it was 68.1%; in assay [5], 75.7%; in [6], 63.5%. The growth in assay [7] is 57%; in [8] it was 67.3%; in [9], 80.4%.
Turning to `CCOC(=O)c1c(C)nc2c(c1N)/C(=C/c1ccc(OC)cc1)C(=O)N2Cc1ccc(F)cc1`, the growth was -38.2% (active) in assay [1]; 8.52% (active) in [2]; 9.93% (active) in assay [3]; -45.3% (active) in [4]; 2.95% (active) in assay [5]; -55.6% (active) in [6]. The growth in [7] is -69.6% (active); in assay [8], 12%; in assay [9], -50.6% (active).

(Values after PubChem BioAssay (NCI).)
